# Tested on: Plasmodium falciparum
# Assay: GSK_TCMDC: Inhibition of Plasmodium falciparum 3D7 in whole red blood cells, using parasite LDH activity as an index of growth. Test compounds present at 2uM
# Format: functional
row,SMILES,Inhibition [%]
1,COc1cc(C(=O)N2C(c3nccs3)C(C(=O)N(OC)C(C)c3ccccc3)CC2(CC(C)C)C(=O)OC(C)(C)C)ccc1C(C)(C)C (stereo not given),92
2,CC(C)(C)c1ccc(CNCCOc2ccc(Nc3nnc(-c4ccc(-c5ncc[nH]5)cc4)o3)c3ccccc23)cc1.O=C(O)C(F)(F)F,100
3,COc1ccc(NCCCNc2ccnc3ccccc23)cc1,88
4,CCc1cn(C)c2c(N3CCCC3=O)cc(C(=O)N[C@@H](Cc3ccccc3)[C@H](O)CNC(C)(C)c3cccc(C(F)(F)F)c3)cc12,97
5,CN1CCC(c2c[nH]c3ccc(NC(=O)Nc4ccc(-c5ccncc5)cc4Cl)cc23)CC1,100
6,Cc1ccc(NC(=O)c2ccc3ncccc3c2)cc1OC1CCN(Cc2ccc(F)cc2)CC1.O=C(O)C(F)(F)F,91
7,c1ccc2[nH]c(Nc3ccc(Nc4nc5ccccc5[nH]4)cc3)nc2c1,98
8,CCCCCCN1CCCN(Cc2ccc(C(=O)Nc3cccc(CC)c3)cc2)CC1.O=C(O)C(F)(F)F,85
9,CCc1c(CCNCC/C=C/CCNCCc2ccc(OC)c(OC)c2CC)ccc(OC)c1OC.Cl,100
10,COCn1ncc2cc(-c3cccc(NC(=O)c4csc(NC(C)=O)n4)c3)ccc21,89
11,COc1cc2nc(N(C)Cc3cccc(I)c3)nc(N)c2cc1OC,100
12,Cc1ccc(S(=O)(=O)NC2CCN(CCNC(=O)Nc3cc(C)nc4ccccc34)C2)cc1 (stereo not given),97
13,CCC[C@@H]([C@@H](CC1CCCCC1)C(=O)N[C@@H](CCOC(=O)NCC)C(=O)Nc1nccs1)N(O)C=O,100
14,O=C(Nc1cccc(CN2CCCN(Cc3ccccc3)CC2)c1)c1cc2ccccc2s1.O=C(O)C(F)(F)F,87
15,O=C(NCCN1CCC(c2ccncc2)CC1)c1ccc(Nc2nccc(Nc3ccc(Oc4ccccc4)cc3)n2)cc1,100
16,c1ccc(COc2ccc(COc3ccc(Cn4ccnc4)cc3)cc2)cc1,86
17,FC(F)(F)c1ccc(N2CCCN(Cc3cccc(-c4ccccc4CNCc4ccc5c(c4)OCO5)c3)CC2)nc1.O=C(O)C(F)(F)F,87
18,Br.Cc1cccc(OCCCCON2C(=N)N=C(N)NC2(C)C)c1C,97
19,CC(C)NCc1ccc(-c2ccc(CN3CCCC(c4ccccc4)C3)cc2)c(C(=O)NC2Cc3ccccc3C2)c1.O=C(O)C(F)(F)F (stereo not given),96
20,CCN(CC)CCN(Cc1ccc(-c2ccc(C(F)(F)F)cc2)cc1)C(=O)Cn1c(CCc2ccc(F)c(F)c2F)nc(=O)c2ccccc21.O=C(O)C(O)C(O)C(=O)O,97

row,SMILES,Inhibition [%]
1,Cl.Nc1nc(N)c2c(ccc3c2ccn3C2CCCCC2)n1,97
2,COC(=O)Nc1ccc(-c2ccc(C(=O)NC3CCN(C[C@H](O)c4ccnc5ccc(OC)cc45)CC3)cc2)c(C)c1,100
3,CN1CCN=C1c1ccc(NC(=O)Nc2ccc(C3=NCCN3C)cc2)cc1.Cl,85
4,Cn1cnc2c(SCc3ccc(OCc4ccccc4)cc3)ncnc21,95
5,Cc1cc(N[C@@H](CC(C)C)C(=O)NCc2cccc(F)c2)nc(Nc2ccccc2)n1.O=C(O)C(F)(F)F,100
6,O=C(Nc1cccc(N2CCC(NCCCn3ccnc3)CC2)c1)c1cccc(C(F)(F)F)c1,100
7,Cc1cccc2nc(-c3ccc(-c4cccc(NC(=O)COc5ccccc5C(N)=O)c4)s3)[nH]c12,99
8,CN(C)CCOc1ccc(-c2cc(-c3ccc(Cl)c(O)c3)c(-c3ccncc3)[nH]2)cc1.Cl,98
9,Cc1cc2c(NC(=O)NC3CCN(CCc4ccccc4Cl)CC3)cccc2cn1.Cl,100
10,O=C(O)C(F)(F)F.Oc1ccc(CCCNc2nc(NCc3cccc4ccccc34)nc(N3CCCNCC3)n2)cc1,96
11,COc1ccc(S(=O)(=O)NCC2CCCN(CCCCCNC(=O)/C=C/c3ccc(Cl)c(Cl)c3)C2)cc1 (stereo not given),81
12,Cc1ccc(C(C#N)c2ccc3c(C(F)(F)F)cc(C(F)(F)F)nc3n2)cc1 (stereo not given),96
13,CC(C)(C)c1ccc2[nH]c(-c3ccc(C(=O)NC4CCN(Cc5ccccc5)CC4)s3)nc2c1,91
14,Cc1[nH]c2ccccc2c1C(=O)C(C)Sc1nnc(-c2ccccc2Br)[nH]1 (stereo not given),100
15,COc1cc(Cc2cnc(N)nc2N)cc(OCc2cccc(C(=O)O)c2)c1OC.Cl,92
16,O=C(c1cccc(-c2ccc(-c3nc4cc(C(F)(F)F)ccc4[nH]3)cc2)c1)N1CCCCC1CN1CCC(O)C1 (stereo not given),92
17,O=C(Nc1ccnc(-c2cccnc2)n1)c1cc(C(F)(F)F)cc(C(F)(F)F)c1,95
18,COc1cc(C)ccc1S(=O)(=O)N1CCCCC(c2ccc(C(F)(F)F)cc2)=N1,92
19,Cl.c1ccc(Cn2nnnc2-c2cccc(Nc3ccnc4cc(-c5nccs5)ccc34)c2)cc1,87
20,CN(C(=O)Nc1ccc(F)cc1)C1CCN(CCCCCNC(=O)/C=C/c2ccc(Cl)c(Cl)c2)CC1,89
